High-throughput results: PubChem BioAssay, several laboratories
Compounds with a hit are over-represented: about 13% of the library has one in this group of screens.
WT yeast gro inh – growth inhibition of WT yeast, mitochondrial fusion screen; mitochondrial fusion phenotypic screen, WT strain; inhibition, % at 10 µM; 190,000 tested, 2.1% active; in the data active = inhibition above about 58%; tested in S. cerevisiae
CHOP inh – blocks CHOP induction under ER stress; CHO-K1 CHOP-promoter luciferase, tunicamycin-induced, 15-18 h; inhibition, % at 10 µM; 220,000 tested, 3.8% active;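 active = compounds that reduced the stress-induced luciferase reporter signal by more than about 70% of percent inhibition, limit read from the data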
RAM inhibit – inhibitors of the yeast RAM network | inhibition, % at 50 µM | S. cerevisiae dse1pr::URA3 reporter, 5-FOA growth OD615, 2 d; analog-sensitive cbk1-as2 kinase mutant strain | 190,000 tested, 1.8% active | AID 868;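 active = inhibition above a set limit, 3 SD over mean compound inhibition, cut at about 8.4% in these data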;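 note: inhibition rescues growth on 5-FOA so higher OD means more RAM inhibition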
Lmaj promast – inhibitors of Leishmania major promastigote growth; Leishmania major promastigotes, resazurin fluorescence viability; 200,000 tested, 9% active; inhibition, % at 10 µM; in the data active = inhibition above about 50%;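 note: promastigotes grown with compound for 44 hours at 28 °C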
A number is an active result; 0 = inactive; - = no result shown.

SMILES	WT yeast gro inh	CHOP inh	RAM inhibit	Lmaj promast
COc1ccc(-c2cc(C(=O)N3CC4(C)CC3CC(C)(C)C4)no2)cc1 (stereo not given)	0	0	0	0
CNC(=O)c1[nH]cnc1C(=O)Nc1ccc(Cl)cc1	-	0	-	-
CNC(=O)c1nn(-c2ccc(Cl)cc2)ccc1=O	98	0	0	0
CCOC(=O)Cn1c(=NC(=O)CN2C(=O)CCC2=O)sc2cc(S(N)(=O)=O)ccc21	0	0	0	0
O=C(CSc1nc2ccccc2n1Cc1ccccc1)N/N=C/c1ccco1	0	0	0	50
Cc1ccc(S(=O)(=O)N(Cc2ccc(Cl)cc2)c2ccccc2C(=O)NCc2ccco2)cc1	0	0	8.9	58
O=[N+]([O-])c1cc(C(F)(F)F)cc([N+](=O)[O-])c1NCCCNc1ccc([N+](=O)[O-])c2cccnc12	0	0	9.0	0
Cc1c(CCOC(=O)c2cc([N+](=O)[O-])cc([N+](=O)[O-])c2)sc[n+]1CCCCS(=O)(=O)[O-]	0	0	0	0
CN(c1ccccc1)S(=O)(=O)c1cccc(NC(=O)CSc2ncn[nH]2)c1	0	0	0	0
CN(C)S(=O)(=O)c1cccc(NC(=O)COC(=O)/C=C/c2ccc3c(c2)OCO3)c1	0	0	0	0
CN(C)CCN(C(=O)/C=C/c1cccs1)c1nc2c(F)cc(F)cc2s1	0	106	0	77
CCCCOc1ccc(C(=O)NNC(=S)NC(=O)CC)cc1	0	0	0	93
CN1CCN(C(=O)CCn2nc(-c3ccccc3)c3ccccc3c2=O)CC1	0	0	0	54
O=C(CCSCc1ccc(Cl)cc1)NCc1ccco1	0	0	0	0
COC(=O)c1cn(NC(=O)CC2CCCCC2)c(=O)c2ccccc12	0	72	0	0
CNC(=S)N(Cc1cccs1)Cc1cc2cc(OC)c(OC)cc2[nH]c1=O	0	0	0	62
Cc1cc(Br)ccc1SCC(=O)OC/C(O)=C(\C#N)c1nc2ccccc2[nH]1	-	101.5	-	-
Cc1cc(C)cc(NC(=O)c2ccc([N+](=O)[O-])o2)c1	77.6	0	0	100.2
O=C(c1cnn(C(=O)c2cccc(S(=O)(=O)N3CCOCC3)c2)c1)c1ccccc1O	0	0	0	0
O=C(NNC1CC(=O)N(c2ccc(Br)cc2)C1=O)c1ccccn1 (stereo not given)	0	0	0	0
CCN1C(=O)c2cccc3c(NC(=O)C4CCCCC4)ccc1c23	0	0	0	0
Cn1nnnc1SCC(=O)Nc1ccccc1C(N)=O	0	0	0	0
NC(=O)COC(=O)c1ccc(Cl)c(S(=O)(=O)N(Cc2ccccc2)c2ccc(Cl)cc2)c1	77	85	0	0
CCn1c(NC(=O)Nc2cccc(C)c2C)cc2sccc21	0	90	0	0
O=C1O/C(=C\c2ccccc2)c2ccccc21	0	0	0	0
SMILES	WT yeast gro inh	CHOP inh	RAM inhibit	Lmaj promast
CCOC(=O)C1=NN(c2ccccc2C)C2=NC(C)=C(C(=O)OC)C(c3cccs3)N12 (stereo not given)	0	0	0	0
CC(C)CCNC(=S)Nc1ccccn1	0	0	0	68
CCOC(=O)c1c(C)c(-c2ccccc2)n(CC(=O)NCCC(C)C)c1C	0	0	0	0
CC(C)c1nn2c(=O)cc(O)nc2s1	0	0	0	0
Cc1cc(CSc2ccccc2)ccc1NC(=O)c1ccc(CN2CCOCC2)cc1	0	0	0	63
O=C(N=C1N=C2C=CC(Br)=CN2Cc2ccccc21)c1ccc([N+](=O)[O-])cc1[N+](=O)[O-]	-	0	-	-
CCOC(=O)c1cnc(-n2nc(C)cc2C)nc1NNc1cc(-c2ccccc2)nc(C)n1	0	74	0	100
Cn1c(CN2CCN(c3cccc(Cl)c3)CC2)nc2ccccc21	0	0	0	68
COc1ccc(CNc2ccc3cn[nH]c3c2)c(OC)c1OC	0	0	0	0
COc1ccc(-c2ccc(-c3noc(-c4ccco4)n3)c(OC)n2)cc1	0	72	0	0
Cc1ccc(SCCOCCN2CC(C)OC(C)C2)cc1 (stereo not given)	-	0	-	-
O=C(Cc1cccs1)Nc1cccc(-c2nnc(-c3ccco3)o2)c1	0	0	0	0
O=C(COc1ccc(S(=O)(=O)NC2CCCCC2)cc1Cl)N1CCN(c2ccccc2)CC1	0	0	0	98.4
Oc1ccccc1/C=N/Nc1ccnc(SCc2ccccc2)n1	0	0	0	96
COC(=O)c1ccc(Nc2nnc(-c3ccc(C)c(S(=O)(=O)NCC4CCCO4)c3)c3ccccc23)cc1 (stereo not given)	0	0	0	92
CS(=O)(=O)N(CC(=O)NCc1ccco1)c1ccc(OCc2ccccc2)cc1	0	0	0	0
CCN(Cc1ccccc1)C(=O)c1ccc(Cl)cc1[N+](=O)[O-]	0	0	0	0
